Methyltransferases: Primary Screen for Target Class Profiling of Small Molecule Inhibitors of Methyltransferases; purified enzyme, MTase-Glo SAH luminescence; active compounds read low; calls only at 40 µM; hit rate 3.9% among 25,000; AID 1745853, 2022; call rule not given here
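Each enzyme was assayed with SAM and its substrate. SAH formation detected by MTase-Glo luminescence; single-point 40 uM screen[…].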
* = called active by the depositor; i = inactive; + = active, no number; ! = not active in a repeat. Only a selection was taken, and hits are over-represented in it overall. % is scaled to controls: 0 for no effect and ±100 for the full control effect.

SMILES	Methyltransferases
Cc1ccc(N2C(=O)CSc3c(c4ccccc4n3C)C2C(=O)NCc2ccccc2)cc1C (configuration not stated)	i
COc1ccc(S(=O)(=O)N2CCC(n3cnnc3C)CC2)cc1OC	i
COc1ccc(CCNC(=O)CCc2nnc3n(Cc4ccccc4Cl)c(=O)c4ccccc4n23)cc1OC	i
COc1cccc(-c2ccc(C(=O)N3CCC(NC(=O)c4ccc(C(F)(F)F)cc4)CC3)cc2)c1	i
CC(C)Cn1c(=O)c2ccccc2n2c(SCc3ccccc3Cl)nnc12	i
Fc1ccccc1-c1noc(NCCc2ccc(Cl)cc2)n1	i
COc1ccc(CCN2C(=O)c3cc4oc(C)cc4n3CC2(C)C(=O)NC2CCCCC2)cc1OC (configuration not stated)	+
COc1ccc(OC)c2c1cc1n2CC(C)(C(=O)NC2CCCCC2)N(Cc2cccnc2)C1=O (configuration not stated)	+
Cc1cc2c(cc3n2CC(C)(C(=O)NC2CCCCCC2)N(Cc2ccc(F)cc2)C3=O)o1 (configuration not stated)	i
C/C=C/c1ccc2c(c1)[C@@H](C)[C@H](c1ccc(O)cc1)O2	+
CC1(C(=O)NC2CCCCC2)Cn2c(cc3ccccc32)C(=O)N1Cc1cccs1 (configuration not stated)	i
NCCOc1cc(C(=O)Nc2cc(OCCN)c3ccccc3n2)nc(C(=O)Nc2cc(OCCN)c3ccccc3n2)c1	+
CN(C)C/C=C/C(=O)Nc1ccc(C(=O)Nc2cccc(Nc3ncc(Cl)c(-c4c[nH]c5ccccc45)n3)c2)cc1	+
CCOC(=O)c1cc2n(n1)CC(C)(C(=O)NCc1ccc(C)cc1)N(c1cccc(CC)c1)C2=O (configuration not stated)	i
CCCn1c(=O)c2ccc(C(=O)NCC(C)C)cc2n2c(SCC(=O)Nc3cc(C)cc(C)c3)nnc12	i
COc1cc(C(O)CO)ccc1O (configuration not stated)	i
CCC(C)NC(=O)c1ccc2c(=O)n(CC(C)C)c3nn(Cc4ccccc4F)c(=O)n3c2c1 (configuration not stated)	i
CCOC(=O)Cc1ccc(NC(=O)N2CCn3cccc3C2C)cc1 (configuration not stated)	i
Cc1ccc(Cn2c(=O)c3ccccc3n3c(-c4ccc(F)cc4)nnc23)cc1	i
Cn1cc(-c2cnn3c(N)c(Br)c([C@@H]4CCCNC4)nc23)cn1	+
COC(=O)c1ncn2c1C(=O)N(c1ccc3c(c1)OCO3)C(C)(C(=O)NCc1ccccc1)C2 (configuration not stated)	i
CC1(C(=O)NC2CCCCCCC2)Cn2c(cc3sccc32)C(=O)N1Cc1cccs1 (configuration not stated)	i
CC1(C(=O)NC2CCCC2)Cn2c(ccc2-c2ccco2)C(=O)N1CCN1CCCC1 (configuration not stated)	i
CCCCNC(=O)C(CC)n1ccc2cc(S(=O)(=O)N3CCCCC3)ccc21 (configuration not stated)	i
Cc1c(Cl)cccc1N1C(=O)c2cc(-c3ccco3)nn2CC1(C)C(=O)NC1CCCCC1 (configuration not stated)	i
SMILES	Methyltransferases
COC(=O)c1ncn2c1C(=O)N(Cc1cccs1)C(C)(C(=O)NC1CCCCC1)C2 (configuration not stated)	i
CC1(C)CC[C@]2(C(=O)O)[C@H](O)C[C@]3(C)C(=CCC4[C@@]5(C)CC[C@H](O[C@@H]6O[C@H](CO[C@@H]7OC[C@H](O)[C@H](O)[C@H]7O[C@@H]7OC[C@@H](O)[C@H](O)[C@H]7O)[C@@H](O)[C@H](O)[C@H]6O[C@@H]6O[C@H](CO)[C@@H](O)[C@H](O)[C@H]6O)C(C)(C)C5CC[C@]43C)[C@@H]2C1 (some centres not stated)	i
COc1ccc(-c2cc3n(n2)CC(C)(C(=O)NC2CCCCC2)N(CCC(C)C)C3=O)cc1 (configuration not stated)	i
O=C(O)c1cc(O)c2cccc(O)c2c1O[C@@H]1O[C@H](CO)[C@@H](O)[C@H](O)[C@H]1O	+
CC(=O)Nc1c2n(c3ccc(F)cc13)CC(C)(C(=O)NC1CCCC1)N(Cc1ccco1)C2=O (configuration not stated)	i
O=C(CCc1nnc2n(Cc3ccccc3)c(=O)c3ccccc3n12)N1CCN(C2CCCCC2)CC1	i
Cc1nc(Nc2n[nH]c3c2CN(C(=O)NC(CN(C)C)c2ccccc2)C3(C)C)c2sccc2n1 (configuration not stated)	+
CN1C(=O)c2cc(C(=O)NCCN3CCCC3)nn2CC1(C)C(=O)NC1CCCCC1 (configuration not stated)	i
COc1ccccc1CNC(=O)C1c2c(n(C)c3ccccc23)SCC(=O)N1c1ccc(C)c(C)c1 (configuration not stated)	i
OC[C@@]1(O)CO[C@H](OC[C@H]2O[C@@H](OCCc3ccccc3)[C@H](O)[C@@H](O)[C@@H]2O)[C@@H]1O	i
COc1ccc(OC)c2c1cc1n2CC(C)(C(=O)NC2CCC(C)CC2)N(Cc2cccnc2)C1=O (configuration not stated)	i
O=C(CCc1nnn2c1CN(Cc1cn[nH]c1-c1ccc(F)cc1)CC2)N1CCCC1	i
O=C(Cn1nc2nc(Nc3ccc(F)cc3)ccn2c1=O)Nc1ccc(F)cc1F	i
NC(=Nc1ccc(CCNCc2cccc(Cl)c2)cc1)c1cccs1	+
Cc1ccccc1Cn1nc2n(C(C)C)c(=O)c3ccc(C(=O)NC(C)C)cc3n2c1=O	i
O=S(=O)(NCCn1c(-c2ccc(F)cc2)nc2ccccc21)c1cc(F)ccc1F	i
Cc1ccc(-c2noc(-c3cccc(S(=O)(=O)N4CCN(c5cccc(C)c5C)CC4)c3)n2)cc1	i
CC(=O)Nc1c2n(c3ccccc13)CC(C)(C(=O)NC1CCCC1)N(Cc1ccccc1F)C2=O (configuration not stated)	i
COc1ccc(NC(=O)/C=C/c2ccc(Cl)cc2)cc1	+
CCCn1c(=O)c2cc(F)ccc2n2c(SCc3ccc(F)cc3)nnc12	i
CCOCCCN1C(=O)c2cc(-c3ccc(OC)cc3)nn2CC1(C)C(=O)NCc1ccccc1 (configuration not stated)	i
CC(=O)c1ccc(O[C@@H]2O[C@H](CO[C@@H]3OC[C@@H](O)[C@H](O)[C@H]3O)[C@@H](O)[C@H](O)[C@H]2O)cc1	i
CC1=CC(=O)CC(C)(C)C1CCC(C)OC1OC(COC(=O)c2cc(O)c(O)c(O)c2)C(O)C(O)C1O (configuration not stated)	+
Cc1ccc(NC(=O)CCc2nnc3n(Cc4ccccc4Cl)c(=O)c4ccccc4n23)cc1C	i
CN(CCN1C(=O)c2cc3occc3n2CC1(C)C(=O)NC1CCCCCC1)C1CCCCC1 (configuration not stated)	i
SMILES	Methyltransferases
CNC1CCC(N(Cc2cccc(-c3ccncc3)c2)C(=O)c2sc3c(F)ccc(F)c3c2Cl)CC1 (configuration not stated)	+!
Cc1ccc(C)c(C(=O)Cn2nc3n(C(C)C)c(=O)c4ccc(C(=O)NC5CCCCC5)cc4n3c2=O)c1	i
Cc1c(C)c(NCC(=O)N(C)C2CCN(Cc3ccc(C(N)=O)cc3)CC2)c(C)c(C)c1N	i
CC1CCN(S(=O)(=O)c2ccc3c(ccn3CCC(=O)NC(C)c3ccccc3)c2)CC1 (configuration not stated)	i
CCn1cc(-c2ccc(Cl)cc2)cc1C(=O)N1CCN(c2ccccn2)CC1	i
Cc1ccc(CNc2ncnc3ccc(-c4ccc(CO)o4)cc23)o1	+
CC(C)n1c(=O)c2ccc(C(=O)NC3CCCCC3)cc2n2c(=O)n(CC(=O)c3ccccc3)nc12	i

Bioassay records from PubChem.
